# Compound activity from PubChem BioAssay.
# Giardia kill: Giardia lamblia killing | Giardia lamblia trophozoite viability | activity change, % at 7.66 µM, hits read low | hit rate 0.15% among 340,000 | AID 540267; in the data active = activity change below about -80%; inconclusive = between about -30% and that limit;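 also: parasites exposed to compound for two days anaerobically before the ATP read; % is scaled to controls: 0 for no effect and ±100 for the full control effect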
#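 Each well holds 100 Giardia trophozoites and compound. After two days (48 hrs) at 37 deg C in anaerobic conditions, ATP is quantified by luminescence.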
# BCR signal inh: blocks chronic active B-cell receptor signaling | hit rate 0.05% among 340,000 | ABC-DLBCL IkBa-CBG/CBR reporter, luminescence ratio, 4 h | Potency, µM (highest dose often 46.1 µM), inactives show at the top dose activity change, negative = inhibition, actives largely listed as inhibitors; active = well fitted inhibition curve with a large enough effect in the signal ratio, with a control signal flat, not every such curve was filed as active; inconclusive = small, poorly fitted or top-dose-only effect, or effect the other way, or a change in a side signal; the % refers to the signal ratio;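 also: potency is read from the fitted curve at half-maximal effect; plate controls were basal doxycycline-induced cells for no effect and cells given 10 µM MG132 for full effect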
#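 Cell line TMD8 (human ABC DLBCL), stably expressing tet-inducible CBG68-IkBa fusion and CBR; IMDM/0.5% FBS; cpd up to 46 uM; dox induction, 4 h, 37C/5% CO2; dual luminescence; green/red ratio; MG132 control.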
# MCF10A rerep: DNA re-replication induction in MCF 10a cells; hit rate 2.9% among 350,000; MCF 10A DNA re-replication, Hoechst nuclear intensity, 48 h; AID 624296; Potency, µM (series often up to 46.1 µM), without a hit: at the top dose activity, positive = re-replication, actives largely listed as activators; also: potency is read from the fitted curve at half-maximal effect; % of control where 0% means no effect; nearly all actives have a fitted effect of over 50% in size
# RORgamma inh: ROR gamma (mouse) transcription inhibition; P51450; Potency, µM (doses to about 53.6 µM), inactives show top-dose activity change, negative = inhibition, most hits filed as inhibitors; hit rate 5.4% among 310,000; Drosophila S2 Gal4-RORgamma UAS-luciferase reporter, 20 h; AID 2551; also: potency is read from the fitted curve at half-maximal effect; % is scaled to controls: 0 for no effect and ±100 for the full control effect; nearly all actives have a fitted effect of over 60% in size
# Target sequence (P51450 whole entry, looked up, the tested form may be a part): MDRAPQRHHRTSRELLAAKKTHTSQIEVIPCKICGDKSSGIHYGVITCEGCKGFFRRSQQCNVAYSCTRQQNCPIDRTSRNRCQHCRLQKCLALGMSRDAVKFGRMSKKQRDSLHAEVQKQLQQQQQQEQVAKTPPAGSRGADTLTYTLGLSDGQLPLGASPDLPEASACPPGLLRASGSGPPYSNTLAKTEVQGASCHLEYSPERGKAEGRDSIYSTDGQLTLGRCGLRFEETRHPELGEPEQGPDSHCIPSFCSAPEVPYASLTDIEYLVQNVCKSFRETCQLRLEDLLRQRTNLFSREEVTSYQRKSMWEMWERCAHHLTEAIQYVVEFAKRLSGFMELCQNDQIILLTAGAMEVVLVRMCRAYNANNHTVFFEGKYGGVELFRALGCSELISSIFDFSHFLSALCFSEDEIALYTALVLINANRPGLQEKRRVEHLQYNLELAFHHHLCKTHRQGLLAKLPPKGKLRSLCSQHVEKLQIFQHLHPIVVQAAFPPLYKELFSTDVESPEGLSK
#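 ROR gamma transcriptional activity was tracked as Gal4-UAS luciferase output in stably transfected Drosophila Schneider cells, with compound added 1 hr before 700 uM copper sulfate induction and a 20 hr ambient-temperature incubation.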
# SW480 rerep: inducers of DNA re-replication in SW480 colon cancer cells; hit rate 1.8% among 340,000; Potency, µM (top dose mostly 46.1 µM), inactives show at the top dose re-replication activation, hits mostly activators; SW480 DNA re-replication, Hoechst DNA content imaging, 48 h; AID 624297; also: potency is read from the fitted curve at half-maximal effect; % of control where 0% means no effect; nearly all actives have a fitted effect of over 55% in size
#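 250 cells/well; 23 nL cpd via pin tool; 48 hr, 37 C, 5% CO2; Hoechst 40 min; imager read of total nuclear intensity, ex 405/em 500-530 nm.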
# Gal4-VP16 FLuc: counter-screen for ROR gamma inhibitors: Gal4-VP16 reporter; Drosophila S2 Gal4-VP16 UAS-luciferase, luminescence, 20 h; Potency, µM (top dose mostly 53.6 µM), for inactives: at the highest dose activity, negative = inhibition, most hits filed as inhibitors; hit rate 3.5% among 310,000; AID 2546;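 also: Gal4-VP16 expression switched on by copper sulfate through the metallothionein promoter; potency is read from the fitted curve at half-maximal effect; % is scaled to controls: 0 for no effect and ±100 for the full control effect; nearly all actives have a fitted effect of over 50% in size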
# * marks the source's active call; other numbers are inactive results; ? = inconclusive; . = no result given; [ ] = another dose, or the depositor's remark. Most compounds without a hit are left out; they make up all but 8.3% or so of the library. Unless noted, calls follow the shape of the dose curve; as a rule, active = well fitted curve in the direction sought with a large enough effect; inconclusive = small, poorly fitted or top-dose-only effect, or another doubt; inactive = no such curve, though single readings can be large; an effect the other way counts as inactive or inconclusive.
SMILES,Giardia kill,BCR signal inh,MCF10A rerep,RORgamma inh,SW480 rerep,Gal4-VP16 FLuc
N#CC1C(=O)c2ccccc2C1c1ccccc1 (centres undefined),-20,.,15µM*,.,18µM*,.
O=C(OCN1C(=O)c2ccccc2C1=O)c1cccnc1SC(F)F,-18,0%,-1%,-21%,-6%,-12%
COc1ccc(N2CCN(C(=O)c3ccc(CS(=O)(=O)c4ccccc4C)o3)CC2)cc1,-22,0%,12%,42%,9%,8%
Cc1c(Cl)cccc1NC(=S)N(Cc1ccco1)C(C)c1ccccn1 (centres undefined),4,-8%,3%,10µM*,-11%,?
C=CCC[C@H](Cc1ccc(F)cc1)C(=O)OC[C@H](Cc1c[nH]c2ccccc12)NC(=O)[C@@H](CC=C)CC(=O)N[C@@H](CO)Cc1ccccc1,8,0%,?,.,-6%,.
COc1cc2nc(CN3CCC(Cc4ccccc4)CC3)[nH]c(=O)c2cc1OC,-14,1%,6%,11µM*,-4%,3%
COCCNC(=O)/C(C#N)=C/c1c(N2CCN(c3ccccc3)CC2)nc2ccccn2c1=O,8,3%,24%,20%,-6%,-4%
COCCn1c(-c2ccccc2)cnc1N,0,?,5%,11µM*,-1%,?
O=C(Cn1cnc([N+](=O)[O-])n1)N/N=C/c1cccc2ccccc12,-4,3%,-3%,-52%,-9%,-1%
CCO[C@H]1OC(C(=O)NCc2ccccc2)=C[C@@H](C(C)(C)C)[C@@H]1CCCO,3,.,-6%,.,-16%,.
CC(C)(C)S(=O)(=O)c1cnc2c(-c3ccsc3)cnn2c1N,-4,7%,?,4.5µM*,?,-3%
CC(C)COc1ccc(CSCCNC(=S)Nc2ccccc2)cc1,11,10%,?,1.1µM*,?,3.2µM*
CSc1nc(O)c(C(c2ccc(O)cc2)c2c(O)nc(SC)[nH]c2=O)c(=O)[nH]1,9,4%,0%,22%[1.91 µM],23%,5%
CCCC(=O)Nc1cc(OC)c(NC(=S)Nc2ccc(CC)cc2)cc1OC,4,.,?,.,3%,.
O=C(Cn1nnc2ccccc21)OCc1ccccc1,27,7%,0.65µM*,17%,-2%,-15%
COc1cccc(NC(=O)Cc2ccccc2)c1,1,0%,?,?,2%,9%
CCCCC(=O)Nc1nnc(-c2ccco2)o1,13,?,-3%,-10%,-10%,-10%
COc1cccc(/C=N/NC(=O)C(=O)Nc2ccccc2OC(F)(F)C(F)F)c1O,4,-2%,?,1µM*,?,1.4µM*
S=C1NC(C23CC4CC(CC(C4)C2)C3)=CC(c2ccc3c(c2)OCO3)N1 (centres undefined),-19,5%,11%,0.71µM*,0%,?
Cc1[nH]nc(-c2ccc(O)c(C)c2O)c1Oc1ccccc1,-4,?,0%,?,9%,?
S=C(N/N=C/c1cccs1)NC1CC2CCC1C2 (centres undefined),8,0%,?,0.79µM*,-10%,3.2µM*
O=C(NC(=S)NC1CCC(O)CC1)c1ccco1 (centres undefined),?,0%,4%,.,-1%,.
CC1(c2nnc(Cc3ccccc3)o2)CC(c2cccnc2)=NO1 (centres undefined),26,.,2%,.,-1%,.
COc1ccc(CN(C(=O)CSc2nnc(-c3c[nH]c4ccccc34)o2)c2ccc(F)cc2)cc1OC,5,?,4.1µM*,?,7%,-21%
COc1ccc(Cc2nnc(NC(=O)CSc3ccccc3)s2)cc1OC,-10,?,-5%,-45%,-5%,-4%
SMILES,Giardia kill,BCR signal inh,MCF10A rerep,RORgamma inh,SW480 rerep,Gal4-VP16 FLuc
C=CCNC(=S)Nc1ccc(Cl)cc1F,-11,2%,-8%,14µM*,0%,-10%
CCOc1ccc(CCNC(=O)COC(=O)c2oc3ccccc3c2COC)cc1OCC,4,2%,-2%,.,-9%,.
O=C(COc1ccc(S(=O)(=O)N2CCOCC2)cc1Cl)NC1CCCCC1,-11,-1%,2%,21%,3%,1%
C/C(=N\NC(=O)c1ccccc1O)C1CC1,4,?,2%,?,16µM*,7%
Cc1ccccc1NC(=O)c1cc2c(=O)n3cccc(C)c3nc2s1,16,1%,?,5%,?,-10%
O=c1c2cc(F)ccc2[nH]c(=S)n1CCCN1CCOCC1,-5,0%,-1%,11µM*,2%,?
Cc1ccccc1CS(=O)(=O)c1nnc([C@H](CC(C)C)NC(=O)OC(C)(C)C)o1,17,?,25%,7.1µM*,?,4.5µM*
O=C(N/N=C/C=C/c1ccccc1)c1cccc(Br)c1,5,?,?,1µM*,3%,5µM*
CCN1CCN(C(CNS(=O)(=O)c2ccc(OC)c(C)c2)c2cccnc2)CC1 (centres undefined),-9,-2%,5%,-15%,-6%,-6%
CCN1c2ccccc2NC2N=C(OC)C(c3ccccc3)C21 (centres undefined),-5,?,?,-8%,16µM*,-14%
COc1ccc(Nc2nc(C)nc3c2oc2ccccc23)c(OC)c1,23,0%,15µM*,-44%,?,?
O=S(=O)(c1ccccc1)c1cnn2c(C(F)(F)F)cc(-c3ccccc3)nc12,-2,-1%,?,-13%,10%,-29%
COc1cc(CNc2ccc3[nH]c(=O)[nH]c3c2)ccc1OCc1ccc(Cl)cc1,5,-2%,16%,2.8µM*,-14%,?
COc1ccc(NS(=O)(=O)c2cc(NC(=O)c3ccco3)ccc2N2CCCCC2)cc1,3,7%,?,?,?,13µM*
CCCCCCc1cc2cc(C(N)=O)c(=N)oc2cc1O,.,?,.,2%,.,2%
Cc1nc([N+](=O)[O-])c(N2CCN(Cc3ccccc3)CC2)n1Cc1ccccc1,-3,3%,23%,-5%,1%,6%
CC(=O)Nc1ccc(NC(=O)Cn2cnc(S(=O)(=O)N3CCOCC3)c2)cc1,-7,0%,0%,-5%,?,6%
Cc1ccc2nc3c(cc(C(N)=S)c(=N)n3CCCOC(C)C)c(=O)n2c1,-13,11%,?,3%,-2%,-18%
COc1ccccc1Nc1nc(C)nc2c1oc1ccccc12,1,0%,18µM*,-33%,12%,8%
